Source: article PMC7862700, “An all-to-all approach to the identification of sequence-specific readers for epigenetic DNA modifications on cytosine”

How the values were obtained:
Test in all cases: DAPPL (digital affinity profiling via proximity ligation, sequencing); 10 mM Tris-HCl pH 7.5, 50 mM NaCl, 1 mM DTT, 4% glycerol, room temperature, 30 min; GST-TFs on glutathione beads, 16-mer random dsDNA library, 0.1% formaldehyde crosslink after washing; high values mean tight binding
FLI1 = target: T1, FLI1 (Homo sapiens, UniProt Q01543 1-452); details: protein: recombinant; tags: N-terminal GST; dsDNA, one strand shown
T1 sequence: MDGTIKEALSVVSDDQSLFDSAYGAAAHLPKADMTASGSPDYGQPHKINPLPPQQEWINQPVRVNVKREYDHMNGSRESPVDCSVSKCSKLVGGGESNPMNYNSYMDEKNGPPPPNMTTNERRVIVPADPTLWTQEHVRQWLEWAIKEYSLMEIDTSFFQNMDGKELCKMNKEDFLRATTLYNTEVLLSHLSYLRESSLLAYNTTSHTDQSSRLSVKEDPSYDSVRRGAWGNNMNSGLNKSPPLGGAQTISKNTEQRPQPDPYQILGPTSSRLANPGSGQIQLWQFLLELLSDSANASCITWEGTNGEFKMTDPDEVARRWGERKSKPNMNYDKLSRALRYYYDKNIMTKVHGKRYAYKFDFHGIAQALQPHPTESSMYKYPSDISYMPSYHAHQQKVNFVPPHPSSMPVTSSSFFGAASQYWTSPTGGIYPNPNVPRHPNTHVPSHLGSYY
In short: (§1)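 Pools of DNA-barcoded human transcription factors, expressed in yeast as GST fusions on glutathione beads and combined with a tag-only sample, were incubated with 200 nmole of a 16-mer random double-stranded DNA library. Incubation took 30 min at room temperature in Tris/NaCl/DTT/glycerol buffer and was followed by washing, 0.1% formaldehyde crosslinking, proximity ligation (BsaI/T4 ligase, 1 h, 37 °C), PCR amplification and sequencing on an Illumina NextSeq500. Binding signal is the ratio of a hexamer's read frequency for a factor to its frequency for the tag-only sample.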

ELK1 = target: T2, ELK1 (Homo sapiens, UniProt P19419 1-428); details: protein: recombinant; tags: N-terminal GST; dsDNA, one strand shown
T2 sequence: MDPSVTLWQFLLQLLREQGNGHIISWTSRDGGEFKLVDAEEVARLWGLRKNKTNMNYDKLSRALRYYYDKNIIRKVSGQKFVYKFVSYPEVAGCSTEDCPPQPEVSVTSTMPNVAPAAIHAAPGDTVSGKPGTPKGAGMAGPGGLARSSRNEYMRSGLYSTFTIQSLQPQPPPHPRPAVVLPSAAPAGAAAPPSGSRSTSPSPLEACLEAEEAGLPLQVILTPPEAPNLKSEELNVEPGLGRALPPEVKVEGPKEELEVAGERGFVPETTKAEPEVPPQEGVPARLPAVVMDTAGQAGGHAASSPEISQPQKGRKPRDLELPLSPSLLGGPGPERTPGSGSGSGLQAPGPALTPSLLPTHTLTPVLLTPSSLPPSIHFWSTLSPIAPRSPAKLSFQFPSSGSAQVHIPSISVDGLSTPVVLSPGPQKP
In short: as §1

GABPA = target: T3, GABPA (Homo sapiens, UniProt Q06546 1-454); details: protein: recombinant; tags: N-terminal GST; dsDNA, one strand shown
T3 sequence: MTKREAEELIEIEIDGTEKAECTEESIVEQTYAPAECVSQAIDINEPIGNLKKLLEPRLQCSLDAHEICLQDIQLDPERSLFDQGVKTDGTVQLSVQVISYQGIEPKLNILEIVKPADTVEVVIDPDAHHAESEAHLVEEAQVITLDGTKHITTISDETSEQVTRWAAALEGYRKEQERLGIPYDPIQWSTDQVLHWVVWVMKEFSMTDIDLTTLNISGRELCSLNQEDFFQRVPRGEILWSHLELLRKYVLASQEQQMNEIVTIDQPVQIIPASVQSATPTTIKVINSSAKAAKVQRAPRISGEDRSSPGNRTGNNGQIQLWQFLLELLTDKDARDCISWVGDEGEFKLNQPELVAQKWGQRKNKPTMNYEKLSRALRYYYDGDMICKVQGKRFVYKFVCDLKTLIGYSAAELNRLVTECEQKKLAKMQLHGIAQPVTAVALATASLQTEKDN
In short: as §1

ERG = target: T4, ERG (Homo sapiens, UniProt P11308 1-479); details: protein: recombinant; tags: N-terminal GST; dsDNA, one strand shown
T4 sequence: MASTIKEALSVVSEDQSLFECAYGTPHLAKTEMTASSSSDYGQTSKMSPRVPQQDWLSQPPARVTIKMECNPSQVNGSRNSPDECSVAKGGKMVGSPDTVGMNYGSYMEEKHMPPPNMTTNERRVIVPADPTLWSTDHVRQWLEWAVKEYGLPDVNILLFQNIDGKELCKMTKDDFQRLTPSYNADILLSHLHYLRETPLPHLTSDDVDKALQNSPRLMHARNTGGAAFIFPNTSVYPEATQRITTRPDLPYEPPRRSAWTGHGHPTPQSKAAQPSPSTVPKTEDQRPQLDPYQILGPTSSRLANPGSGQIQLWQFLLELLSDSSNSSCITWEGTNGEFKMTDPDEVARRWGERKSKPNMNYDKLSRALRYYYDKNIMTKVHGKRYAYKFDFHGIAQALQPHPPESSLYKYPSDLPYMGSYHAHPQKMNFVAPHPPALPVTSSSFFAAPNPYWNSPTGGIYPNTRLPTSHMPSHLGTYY
In short: as §1

ELF1 = ELF1 (Homo sapiens, UniProt P32519 1-619); details: protein: recombinant; tags: N-terminal GST; dsDNA, one strand shown
Chain of ELF1 (P32519 whole entry): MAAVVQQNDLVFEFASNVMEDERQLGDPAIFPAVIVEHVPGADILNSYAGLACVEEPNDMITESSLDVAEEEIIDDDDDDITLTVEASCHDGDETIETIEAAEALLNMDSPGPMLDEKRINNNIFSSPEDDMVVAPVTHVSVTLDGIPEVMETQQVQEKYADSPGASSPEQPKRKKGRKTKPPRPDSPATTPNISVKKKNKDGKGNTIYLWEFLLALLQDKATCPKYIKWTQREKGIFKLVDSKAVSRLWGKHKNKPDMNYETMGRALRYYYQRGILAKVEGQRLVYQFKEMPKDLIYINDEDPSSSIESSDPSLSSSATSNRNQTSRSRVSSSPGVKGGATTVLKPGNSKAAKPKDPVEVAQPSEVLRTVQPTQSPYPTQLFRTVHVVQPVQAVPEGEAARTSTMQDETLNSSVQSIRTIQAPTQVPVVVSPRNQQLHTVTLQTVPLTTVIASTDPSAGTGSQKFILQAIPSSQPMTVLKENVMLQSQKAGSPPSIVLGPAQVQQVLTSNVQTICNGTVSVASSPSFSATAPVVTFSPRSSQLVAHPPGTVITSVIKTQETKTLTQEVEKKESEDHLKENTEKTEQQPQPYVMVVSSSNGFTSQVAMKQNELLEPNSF
In short: as §1

EHF = target: T5, EHF (Homo sapiens, UniProt Q9NZC4 1-300); details: protein: recombinant; tags: N-terminal GST; dsDNA, one strand shown
T5 sequence: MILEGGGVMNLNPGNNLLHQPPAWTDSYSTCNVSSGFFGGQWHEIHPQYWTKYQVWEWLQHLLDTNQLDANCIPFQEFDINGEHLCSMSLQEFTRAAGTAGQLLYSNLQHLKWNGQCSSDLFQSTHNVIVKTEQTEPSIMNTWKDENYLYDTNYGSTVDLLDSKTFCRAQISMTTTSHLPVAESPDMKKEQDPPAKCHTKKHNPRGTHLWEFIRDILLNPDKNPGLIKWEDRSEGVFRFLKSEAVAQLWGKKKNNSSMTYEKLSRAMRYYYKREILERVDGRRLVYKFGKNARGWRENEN
In short: as §1

SPI1 = SPI1 (Homo sapiens, UniProt P17947 1-270); details: protein: recombinant; tags: N-terminal GST; dsDNA, one strand shown
In short: as §1

SPIB = SPIB (Homo sapiens, UniProt Q01892 1-262); details: protein: recombinant; tags: N-terminal GST; dsDNA, one strand shown
Chain of SPIB (Q01892 whole entry): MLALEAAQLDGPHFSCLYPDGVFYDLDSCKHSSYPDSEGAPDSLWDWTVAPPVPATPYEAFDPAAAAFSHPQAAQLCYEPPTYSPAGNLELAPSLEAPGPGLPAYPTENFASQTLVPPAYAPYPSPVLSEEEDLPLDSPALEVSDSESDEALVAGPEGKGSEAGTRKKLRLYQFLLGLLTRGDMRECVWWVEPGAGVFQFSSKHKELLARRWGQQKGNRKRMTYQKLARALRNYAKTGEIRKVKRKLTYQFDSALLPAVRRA
In short: as §1

ELK3 = target: T6, ELK3 (Homo sapiens, UniProt P41970 1-407); details: protein: recombinant; tags: N-terminal GST; dsDNA, one strand shown
T6 sequence: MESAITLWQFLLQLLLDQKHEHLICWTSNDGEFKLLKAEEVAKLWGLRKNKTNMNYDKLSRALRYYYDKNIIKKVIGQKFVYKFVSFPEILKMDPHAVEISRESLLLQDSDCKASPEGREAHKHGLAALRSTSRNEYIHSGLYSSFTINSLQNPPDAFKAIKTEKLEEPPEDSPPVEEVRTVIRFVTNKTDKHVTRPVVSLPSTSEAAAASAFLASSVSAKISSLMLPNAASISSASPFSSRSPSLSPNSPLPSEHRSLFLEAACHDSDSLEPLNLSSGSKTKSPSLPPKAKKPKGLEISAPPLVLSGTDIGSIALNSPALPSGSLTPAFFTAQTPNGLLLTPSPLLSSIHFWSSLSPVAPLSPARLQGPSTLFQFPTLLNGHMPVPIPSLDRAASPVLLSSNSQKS
In short: as §1

FEV = target: T7, FEV (Homo sapiens, UniProt Q99581 1-238); details: protein: recombinant; tags: N-terminal GST; dsDNA, one strand shown
T7 sequence: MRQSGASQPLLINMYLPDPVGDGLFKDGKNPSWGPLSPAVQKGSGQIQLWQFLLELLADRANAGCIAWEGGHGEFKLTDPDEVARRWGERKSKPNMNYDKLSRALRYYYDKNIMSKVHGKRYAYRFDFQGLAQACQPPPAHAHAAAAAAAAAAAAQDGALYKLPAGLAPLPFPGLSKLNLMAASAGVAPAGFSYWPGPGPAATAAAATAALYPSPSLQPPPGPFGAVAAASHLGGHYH
In short: as §1

ETV5 = ETV5 (Homo sapiens, UniProt P41161 1-510); details: protein: recombinant; tags: N-terminal GST; dsDNA, one strand shown
Chain of ETV5 (P41161 whole entry): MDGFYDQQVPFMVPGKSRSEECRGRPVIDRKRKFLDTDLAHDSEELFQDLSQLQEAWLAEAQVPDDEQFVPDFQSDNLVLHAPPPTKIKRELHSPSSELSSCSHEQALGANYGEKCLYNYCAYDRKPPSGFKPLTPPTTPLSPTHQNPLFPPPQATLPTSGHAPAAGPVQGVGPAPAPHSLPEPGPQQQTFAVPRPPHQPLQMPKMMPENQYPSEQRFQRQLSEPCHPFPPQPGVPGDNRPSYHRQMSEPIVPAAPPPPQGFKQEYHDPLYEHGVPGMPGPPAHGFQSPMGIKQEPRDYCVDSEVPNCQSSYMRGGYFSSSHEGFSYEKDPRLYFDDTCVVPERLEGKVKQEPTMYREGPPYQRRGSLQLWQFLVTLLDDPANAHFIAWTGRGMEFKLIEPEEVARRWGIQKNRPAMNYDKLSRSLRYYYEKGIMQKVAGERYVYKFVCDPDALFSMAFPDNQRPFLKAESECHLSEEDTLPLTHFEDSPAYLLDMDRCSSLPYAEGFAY
In short: as §1

HSF1 = HSF1 (Homo sapiens, UniProt Q00613 1-529); details: protein: recombinant; tags: N-terminal GST; chain copies: 3; dsDNA, one strand shown
Chain of HSF1 (Q00613 whole entry): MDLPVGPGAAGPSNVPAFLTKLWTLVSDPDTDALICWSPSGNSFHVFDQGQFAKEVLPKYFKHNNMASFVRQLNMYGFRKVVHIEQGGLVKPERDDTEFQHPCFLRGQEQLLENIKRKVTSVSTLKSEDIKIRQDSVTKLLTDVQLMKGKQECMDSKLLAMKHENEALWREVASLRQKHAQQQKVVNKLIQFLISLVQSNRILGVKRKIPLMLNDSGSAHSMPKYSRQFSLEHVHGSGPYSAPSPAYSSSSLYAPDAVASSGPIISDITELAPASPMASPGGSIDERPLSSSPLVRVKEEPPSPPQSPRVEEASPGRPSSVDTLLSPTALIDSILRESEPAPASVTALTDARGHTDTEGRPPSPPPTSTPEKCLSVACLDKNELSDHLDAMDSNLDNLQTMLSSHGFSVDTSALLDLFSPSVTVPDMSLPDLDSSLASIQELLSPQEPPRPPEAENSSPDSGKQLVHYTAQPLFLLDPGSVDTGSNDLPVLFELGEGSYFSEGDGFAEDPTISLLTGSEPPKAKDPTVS
In short: as §1

SPIC = target: T8, SPIC (Homo sapiens, UniProt Q8N5J4 1-248); details: protein: recombinant; tags: N-terminal GST; dsDNA, one strand shown
T8 sequence: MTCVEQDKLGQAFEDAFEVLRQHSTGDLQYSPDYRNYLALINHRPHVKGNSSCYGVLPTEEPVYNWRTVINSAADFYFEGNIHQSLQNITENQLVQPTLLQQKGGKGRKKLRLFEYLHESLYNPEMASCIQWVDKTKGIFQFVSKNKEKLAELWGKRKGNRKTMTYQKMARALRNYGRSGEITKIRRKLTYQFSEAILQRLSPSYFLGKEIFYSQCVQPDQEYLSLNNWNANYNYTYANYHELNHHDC
In short: as §1

ELF4 = ELF4 (Homo sapiens, UniProt Q99607 1-663); details: protein: recombinant; tags: N-terminal GST; dsDNA, one strand shown
Chain of ELF4 (Q99607 whole entry): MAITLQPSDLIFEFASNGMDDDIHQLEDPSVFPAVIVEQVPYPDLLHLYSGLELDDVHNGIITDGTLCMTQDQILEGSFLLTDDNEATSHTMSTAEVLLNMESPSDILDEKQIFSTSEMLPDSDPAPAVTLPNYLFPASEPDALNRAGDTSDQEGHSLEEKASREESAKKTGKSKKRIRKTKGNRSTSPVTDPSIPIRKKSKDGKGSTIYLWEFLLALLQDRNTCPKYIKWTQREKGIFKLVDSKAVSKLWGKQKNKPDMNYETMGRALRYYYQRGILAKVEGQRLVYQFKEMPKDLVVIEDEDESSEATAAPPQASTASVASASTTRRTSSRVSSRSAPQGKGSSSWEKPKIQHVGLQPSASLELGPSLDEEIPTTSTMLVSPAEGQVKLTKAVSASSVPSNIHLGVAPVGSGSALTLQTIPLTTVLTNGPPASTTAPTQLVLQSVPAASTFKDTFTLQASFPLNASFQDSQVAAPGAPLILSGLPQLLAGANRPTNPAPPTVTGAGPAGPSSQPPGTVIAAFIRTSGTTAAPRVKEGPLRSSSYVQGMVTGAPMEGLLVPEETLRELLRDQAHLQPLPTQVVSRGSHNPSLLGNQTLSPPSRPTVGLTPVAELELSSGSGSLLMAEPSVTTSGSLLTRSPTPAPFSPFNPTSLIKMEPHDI
In short: as §1

ELK4 = target: T9, ELK4 (Homo sapiens, UniProt P28324-2 1-405); details: protein: recombinant; tags: N-terminal GST; dsDNA, one strand shown
T9 sequence: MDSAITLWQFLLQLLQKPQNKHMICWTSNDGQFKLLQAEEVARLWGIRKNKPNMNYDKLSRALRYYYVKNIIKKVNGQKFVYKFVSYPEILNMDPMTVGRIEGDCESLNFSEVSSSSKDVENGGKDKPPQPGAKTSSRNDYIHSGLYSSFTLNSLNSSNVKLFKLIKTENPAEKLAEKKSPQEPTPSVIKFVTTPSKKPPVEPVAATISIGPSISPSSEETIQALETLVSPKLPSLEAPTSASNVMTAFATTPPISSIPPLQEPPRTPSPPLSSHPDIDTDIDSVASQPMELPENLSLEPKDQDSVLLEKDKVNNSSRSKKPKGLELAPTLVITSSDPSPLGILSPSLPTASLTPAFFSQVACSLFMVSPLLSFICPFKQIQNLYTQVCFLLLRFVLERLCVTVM
In short: as §1

ETV2 = target: T10, ETV2 (Homo sapiens, UniProt O00321 1-342); details: protein: recombinant; tags: N-terminal GST; dsDNA, one strand shown
T10 sequence: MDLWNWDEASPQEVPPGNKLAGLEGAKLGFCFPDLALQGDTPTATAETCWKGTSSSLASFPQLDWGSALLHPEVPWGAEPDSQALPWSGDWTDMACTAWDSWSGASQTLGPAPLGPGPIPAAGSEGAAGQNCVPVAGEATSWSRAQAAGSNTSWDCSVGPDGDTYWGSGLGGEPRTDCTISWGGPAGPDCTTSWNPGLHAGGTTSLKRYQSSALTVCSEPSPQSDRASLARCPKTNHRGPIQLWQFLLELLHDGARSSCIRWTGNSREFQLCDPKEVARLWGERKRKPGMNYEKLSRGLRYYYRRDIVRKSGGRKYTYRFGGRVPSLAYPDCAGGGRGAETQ
In short: as §1

ELF3 = target: T11, ELF3 (Homo sapiens, UniProt P78545 1-371); details: protein: recombinant; tags: N-terminal GST; dsDNA, one strand shown
T11 sequence: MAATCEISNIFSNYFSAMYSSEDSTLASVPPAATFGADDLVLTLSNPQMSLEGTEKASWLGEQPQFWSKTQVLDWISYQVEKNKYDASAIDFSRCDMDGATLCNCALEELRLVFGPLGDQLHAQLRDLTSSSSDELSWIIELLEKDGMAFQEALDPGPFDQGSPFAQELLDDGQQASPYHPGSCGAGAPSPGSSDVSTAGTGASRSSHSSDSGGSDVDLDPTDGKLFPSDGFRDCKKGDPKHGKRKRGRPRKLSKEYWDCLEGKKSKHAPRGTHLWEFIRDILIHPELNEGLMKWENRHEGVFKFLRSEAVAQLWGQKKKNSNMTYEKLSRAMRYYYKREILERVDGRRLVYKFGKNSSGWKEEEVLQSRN
In short: as §1

CRX = CRX (Homo sapiens, UniProt O43186 1-299); details: protein: recombinant; tags: N-terminal GST; dsDNA, one strand shown
Chain of CRX (O43186 whole entry): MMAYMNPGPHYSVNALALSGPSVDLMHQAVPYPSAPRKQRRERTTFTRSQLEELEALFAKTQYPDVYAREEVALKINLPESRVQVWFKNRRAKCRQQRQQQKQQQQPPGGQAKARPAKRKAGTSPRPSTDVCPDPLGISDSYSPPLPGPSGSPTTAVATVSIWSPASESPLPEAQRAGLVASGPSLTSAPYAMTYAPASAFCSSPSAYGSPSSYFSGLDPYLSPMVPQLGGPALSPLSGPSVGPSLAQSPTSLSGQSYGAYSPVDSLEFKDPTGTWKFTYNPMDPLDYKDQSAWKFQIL
In short: as §1

ETV1 = ETV1 (Homo sapiens, UniProt P50549 1-477); details: protein: recombinant; tags: N-terminal GST; dsDNA, one strand shown
Chain of ETV1 (P50549 whole entry): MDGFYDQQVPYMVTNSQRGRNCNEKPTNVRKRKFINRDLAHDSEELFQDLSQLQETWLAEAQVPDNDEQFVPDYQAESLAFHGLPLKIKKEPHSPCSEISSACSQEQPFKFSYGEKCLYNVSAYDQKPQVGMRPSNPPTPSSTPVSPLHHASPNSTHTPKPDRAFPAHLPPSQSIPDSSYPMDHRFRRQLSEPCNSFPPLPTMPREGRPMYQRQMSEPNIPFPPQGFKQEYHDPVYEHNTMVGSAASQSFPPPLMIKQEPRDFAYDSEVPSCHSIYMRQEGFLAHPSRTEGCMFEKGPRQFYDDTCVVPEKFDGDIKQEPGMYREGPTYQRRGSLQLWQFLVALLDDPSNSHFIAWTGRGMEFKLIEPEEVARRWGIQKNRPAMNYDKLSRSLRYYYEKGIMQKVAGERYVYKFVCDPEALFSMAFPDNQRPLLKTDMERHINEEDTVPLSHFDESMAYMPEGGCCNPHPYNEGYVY
In short: as §1

Question: Which results are given for CTCTAG?
Answer: binding signal (FLI1): 1.25 fold enrichment (6-mer frequency, TF over GST control); binding signal (ELK1): 1.26 fold enrichment (6-mer frequency, TF over GST control); binding signal (GABPA): 1.32 fold enrichment (6-mer frequency, TF over GST control); binding signal (ERG): 1.25 fold enrichment (6-mer frequency, TF over GST control); binding signal (ELF1): 1.38 fold enrichment (6-mer frequency, TF over GST control); binding signal (EHF): 1.36 fold enrichment (6-mer frequency, TF over GST control); binding signal (SPI1): 1.09 fold enrichment (6-mer frequency, TF over GST control); binding signal (SPIB): 1.22 fold enrichment (6-mer frequency, TF over GST control); binding signal (ELK3): 1.26 fold enrichment (6-mer frequency, TF over GST control); binding signal (FEV): 1.25 fold enrichment (6-mer frequency, TF over GST control); binding signal (ETV5): 1.3 fold enrichment (6-mer frequency, TF over GST control); binding signal (HSF1): 2.39 fold enrichment (6-mer frequency, TF over GST control); binding signal (SPIC): 1.37 fold enrichment (6-mer frequency, TF over GST control); binding signal (ELF4): 1.32 fold enrichment (6-mer frequency, TF over GST control); binding signal (ELK4): 1.31 fold enrichment (6-mer frequency, TF over GST control); binding signal (ETV2): 1.12 fold enrichment (6-mer frequency, TF over GST control); binding signal (ELF3): 1.1 fold enrichment (6-mer frequency, TF over GST control); binding signal (CRX): 1.46 fold enrichment (6-mer frequency, TF over GST control); binding signal (ETV1): 1.16 fold enrichment (6-mer frequency, TF over GST control)
